Laboratory results published in PubChem BioAssay (Tox21).
Results filed as inconclusive are left out. Calls of active or inactive are those of the source. Unless noted, calls come from the whole dose curve.

Legend:
[1] = qHTS assay to identify small molecule antagonists of the peroxisome proliferator-activated receptor delta (PPARd) signaling pathway - cell viability counter screen (AID 743213; active = well fitted curve in the direction sought with a large enough effect in the repeat runs; an effect the other way counts as inactive or inconclusive; note: % is set by controls: 0 for no effect and ±100 for the full control effect; nearly all actives have a fitted effect of over 50% in size)
Method in brief: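 Luminescence from CellTiter-Glo, added after the bla read and incubated 30 min at room temperature, gives viability of HEK293H PPARd-bla cells exposed to compounds for 17 h at 37 C with 300 nM L165041.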

[2] = qHTS assay to identify small molecule agonists of the farnesoid-X-receptor (FXR) signaling pathway - cell viability counter screen (AID 743218; active = well fitted curve in the direction sought with a large enough effect in the repeat runs; an effect the other way counts as inactive or inconclusive; note: % is set by controls: 0 for no effect and ±100 for the full control effect; nearly all actives have a fitted effect of over 45% in size)
Method in brief: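 Readout: CellTiter-Glo luminescence, 30 min RT, multiplexed after the FXR-bla FRET reading. HEK 293T FXR-UAS-bla cells received compound 5 h post-plating and were incubated 16 h at 37 C.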

[3] = target: Bile acid receptor (Homo sapiens) (UniProt Q96RI1); experiment: qHTS assay to identify small molecule agonists of the farnesoid-X-receptor (FXR) signaling pathway (AID 743220; active = well fitted activation curve with a large enough effect in the signal ratio in the repeat runs, not every such curve was filed as active; the % refers to the signal ratio; note: % is set by controls: 0 for no effect and ±100 for the full control effect)
Sequence of Bile acid receptor (Homo sapiens) (Q96RI1 whole entry, looked up): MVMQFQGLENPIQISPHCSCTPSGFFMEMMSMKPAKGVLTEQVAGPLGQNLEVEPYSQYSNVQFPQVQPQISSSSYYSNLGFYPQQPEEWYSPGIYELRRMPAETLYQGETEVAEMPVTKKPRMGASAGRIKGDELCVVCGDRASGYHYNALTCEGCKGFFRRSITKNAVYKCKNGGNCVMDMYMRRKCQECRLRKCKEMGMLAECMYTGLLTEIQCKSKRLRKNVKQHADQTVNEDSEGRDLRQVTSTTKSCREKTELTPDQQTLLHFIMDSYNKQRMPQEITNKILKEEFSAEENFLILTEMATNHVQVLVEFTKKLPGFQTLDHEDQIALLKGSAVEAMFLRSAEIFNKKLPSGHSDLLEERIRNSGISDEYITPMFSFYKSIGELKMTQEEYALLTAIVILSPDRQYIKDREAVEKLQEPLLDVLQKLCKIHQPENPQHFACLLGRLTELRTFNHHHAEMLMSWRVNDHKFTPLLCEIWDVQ
Method in brief: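 FXR-UAS-bla HEK 293T cells carrying a UAS-driven beta-lactamase reporter were plated for 5 h at 37C/5% CO2, then exposed to DMSO-dissolved Tox21 10K compounds for 16 h at 37C. A LiveBLAzer B/G FRET substrate was loaded for 2 h at room temperature before fluorescence reading.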

[4] = qHTS assay to identify small molecule antagonists of the farnesoid-X-receptor (FXR) signaling pathway - cell viability counter screen (AID 743221; active = well fitted cell-killing curve with a large enough effect in the repeat runs, not every such curve was filed as active; note: % is set by controls: 0 for no effect and ±100 for the full control effect; nearly all actives have a fitted effect of over 50% in size)
Method in brief: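 GeneBLAzer FXR-UAS-bla HEK 293T cells, compound plus chenodeoxycholic acid (50 uM final), 16 h at 37 C. CellTiter-Glo added to the same wells after the beta-lactamase read; luminescence read after 30 min at room temperature as viability.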

[5] = target: Vitamin D3 receptor (Homo sapiens) (UniProt P11473); experiment: qHTS assay to identify small molecule antagonists of the vitamin D receptor (VDR) signaling pathway (AID 743223; active = well fitted inhibition curve with a large enough effect in the signal ratio in the repeat runs, not every such curve was filed as active; the % refers to the signal ratio; note: % is set by controls: 0 for no effect and ±100 for the full control effect)
Sequence of Vitamin D3 receptor (Homo sapiens) (P11473 whole entry, looked up): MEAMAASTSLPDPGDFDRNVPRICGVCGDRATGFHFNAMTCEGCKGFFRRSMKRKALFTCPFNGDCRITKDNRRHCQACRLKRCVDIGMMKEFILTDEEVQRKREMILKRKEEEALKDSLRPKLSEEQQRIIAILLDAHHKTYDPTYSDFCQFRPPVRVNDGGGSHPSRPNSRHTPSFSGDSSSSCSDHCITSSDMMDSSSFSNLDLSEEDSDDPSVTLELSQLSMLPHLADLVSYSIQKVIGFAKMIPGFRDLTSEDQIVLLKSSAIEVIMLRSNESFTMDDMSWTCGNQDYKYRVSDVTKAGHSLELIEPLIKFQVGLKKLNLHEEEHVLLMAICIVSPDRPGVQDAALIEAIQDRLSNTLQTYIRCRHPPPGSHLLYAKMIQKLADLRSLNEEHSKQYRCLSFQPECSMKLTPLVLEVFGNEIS
Method in brief: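 VDR-bla cells were treated with compound plus 3 nM final 1alpha,25-dihydroxyvitamin D3 for 16 h at 37C. Beta-lactamase reporter read by B/G FRET substrate fluorescence after 2 h at room temperature. qHTS format.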

[6] = qHTS assay to identify small molecule agonists of the vitamin D receptor (VDR) signaling pathway - cell viability counter screen (AID 743224; active = well fitted curve in the direction sought with a large enough effect in the repeat runs; an effect the other way counts as inactive or inconclusive; note: series mostly up to about 63 µM; % is set by controls: 0 for no effect and ±100 for the full control effect; nearly all actives have a fitted effect of over 50% in size)
Method in brief: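 In parallel with the bla FRET readout, cytotoxicity toward VDR-bla cells after 16 h compound exposure was assessed by CellTiter-Glo, with luminescence recorded after a 30 min room-temperature incubation.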

[7] = qHTS assay to identify small molecule antagonists of the vitamin D receptor (VDR) signaling pathway - cell viability counter screen (AID 743225; active = well fitted curve in the direction sought with a large enough effect in the repeat runs; an effect the other way counts as inactive or inconclusive; note: % is set by controls: 0 for no effect and ±100 for the full control effect; nearly all actives have a fitted effect of over 50% in size)
Method in brief: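 VDR-UAS-bla HEK 293T cells were plated and incubated 4 h at 37C, then dosed with compound plus 3 nM (final) 1-alpha,25-dihydroxyvitamin D3 for 16 h. After the 2 h beta-lactamase read, viability in the same wells was read as CellTiter-Glo luminescence after 30 min at room temperature.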

[8] = qHTS assay to identify small molecule agonists of the NFkB signaling pathway (AID 1159509; active = well fitted curve in the direction sought with a large enough effect in the signal ratio in the repeat runs, not every such curve was filed as active; the % refers to the signal ratio; note: series mostly up to about 61 µM; % is set by controls: 0 for no effect and ±100 for the full control effect)
Method in brief: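 Pathway activation was measured in ME-180 cells stably expressing beta-lactamase under NF-kB response element control. Substrate cleavage was read as the 460/530 nm emission shift after 5 hr compound incubation.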

[9] = qHTS assay to identify small molecule agonists of the NFkB signaling pathway - cell viability counter screen (AID 1159515); note: series mostly up to about 61 µM; % is set by controls: 0 for no effect and ±100 for the full control effect; nearly all actives have a fitted effect of over 55% in size
Method in brief: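 Plate 2,000 NFkB-bla ME-180 cells/well; incubate overnight. Add compounds, 5 hr at 37 C. Add FRET substrate, 1.5 hr RT. Add CellTiter-Glo, 30 min RT; read luminescence.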

[10] = qHTS assay to identify small molecule agonists of the endoplasmic reticulum stress response signaling pathway (AID 1159516; active = well fitted activation curve with a large enough effect in the signal ratio in the repeat runs, not every such curve was filed as active; the % refers to the signal ratio; note: % is set by controls: 0 for no effect and ±100 for the full control effect)
Method in brief: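 Beta-lactamase expression from the ER stress response element in HeLa reporter cells is quantified with the LiveBLAzer B/G FRET substrate, read at 405 nm excitation after 2 hr at room temperature, following 5 hr compound treatment at 37 C.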

[11] = qHTS assay to identify small molecule agonists of the endoplasmic reticulum stress response signaling pathway - cell viability counter screen (AID 1159517)
Method in brief: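 Cpd-treated ESRE-bla HeLa (5 hr, 37 C) → LiveBLAzer 2 hr RT → CellTiter-Glo 30 min RT → luminescence.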

[12] = qHTS assay to identify small molecule antagonists of the retinoid-related orphan receptor gamma (ROR-gamma) signaling pathway - cell viability counter screen (AID 1159520; active = well fitted curve in the direction sought with a large enough effect in the repeat runs; an effect the other way counts as inactive or inconclusive)
Method in brief: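 Tet-on ROR gamma CHO cells (1,000/well) were plated 4 hr, given compounds in DMSO for 2 hr at 37 C, then induced with 1 uM final doxycycline for 16 hr. Viability was read as ATP by CellTiter-Glo luminescence after 30 min.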

[13] = qHTS assay to identify small molecule agonists of the AP-1 signaling pathway - cell viability counter screen (AID 1159525); note: nearly all actives have a fitted effect of over 55% in size
Method in brief: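 Each titration point was normalised to DMSO and tetra n-octyl ammonium bromide controls. The read was Cell Titer Glo luminescence after 30 min at RT, following 5 h compound exposure of ME-180 AP-1-bla cells at 37 °C.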

[14] = qHTS assay to identify small molecule agonists of the AP-1 signaling pathway (AID 1159526); note: % is set by controls: 0 for no effect and ±100 for the full control effect
[15] = qHTS assay to identify small molecule agonists of the peroxisome proliferator-activated receptor delta (PPARd) signaling pathway - cell viability counter screen (AID 743211; active = well fitted curve in the direction sought with a large enough effect in the repeat runs; an effect the other way counts as inactive or inconclusive; note: % is set by controls: 0 for no effect and ±100 for the full control effect; nearly all actives have a fitted effect of over 55% in size)
Method in brief: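 PPARd-bla HEK293H cells (3000/well) were pre-incubated 5 h at 37 C, then exposed to compound for 17 h at 37 C. After 2 h with LiveBLAzer substrate, CellTiter-Glo was added to the same wells; luminescence read after 30 min at room temperature.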

[16] = target: Peroxisome proliferator-activated receptor delta (Homo sapiens) (UniProt Q03181); experiment: qHTS assay to identify small molecule agonists of the peroxisome proliferator-activated receptor delta (PPARd) signaling pathway (AID 743212); note: % is set by controls: 0 for no effect and ±100 for the full control effect
Sequence of Peroxisome proliferator-activated receptor delta (Homo sapiens) (Q03181 whole entry, looked up): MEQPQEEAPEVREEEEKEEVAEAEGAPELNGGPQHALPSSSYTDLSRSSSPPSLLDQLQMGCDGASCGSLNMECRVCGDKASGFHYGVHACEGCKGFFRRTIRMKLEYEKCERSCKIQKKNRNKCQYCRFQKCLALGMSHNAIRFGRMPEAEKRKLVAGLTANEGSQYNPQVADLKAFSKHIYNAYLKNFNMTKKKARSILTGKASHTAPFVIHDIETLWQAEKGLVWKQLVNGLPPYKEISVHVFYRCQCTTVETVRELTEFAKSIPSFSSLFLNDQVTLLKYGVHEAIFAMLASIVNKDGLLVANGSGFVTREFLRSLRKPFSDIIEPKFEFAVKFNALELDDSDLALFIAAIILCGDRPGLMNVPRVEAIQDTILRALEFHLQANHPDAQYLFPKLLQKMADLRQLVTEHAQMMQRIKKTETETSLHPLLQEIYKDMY
Method in brief: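 Cells expressing a UAS-driven beta-lactamase reporter (PPARd-bla HEK293H) were given test compounds after a 5 h settle and kept at 37 C. Reporter activity was then measured as FRET fluorescence using LiveBLAzer B/G substrate.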

[17] = target: Bile acid receptor (Homo sapiens) (UniProt Q96RI1); experiment: qHTS assay to identify small molecule antagonists of the farnesoid-X-receptor (FXR) signaling pathway (AID 743217; active = well fitted inhibition curve with a large enough effect in the signal ratio in the repeat runs, not every such curve was filed as active; the % refers to the signal ratio; note: % is set by controls: 0 for no effect and ±100 for the full control effect)
Method in brief: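 FRET fluorescence after 2 h room-temperature LiveBLAzer loading gives the readout. Prior step: FXR-bla HEK 293T cells, seeded and incubated 5 h, received test compounds plus 50 uM final CDCA for 16 h at 37 °C.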

[18] = target: Vitamin D3 receptor (Homo sapiens) (UniProt P11473); experiment: qHTS assay to identify small molecule agonists of the vitamin D receptor (VDR) signaling pathway (AID 743222); note: % is set by controls: 0 for no effect and ±100 for the full control effect
Method in brief: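 Following 4 h attachment at 37C, VDR-bla cells (2,000 per well) received DMSO-dissolved compounds or controls. After 16 h incubation, LiveBLAzer B/G FRET substrate was added and fluorescence read 2 h later at room temperature.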

[19] = target: Peroxisome proliferator-activated receptor delta (Homo sapiens) (UniProt Q03181); experiment: qHTS assay to identify small molecule antagonists of the peroxisome proliferator-activated receptor delta (PPARd) signaling pathway (AID 743215; active = well fitted inhibition curve with a large enough effect in the signal ratio in the repeat runs, not every such curve was filed as active; the % refers to the signal ratio)
Method in brief: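 Fluorescence from cleaved LiveBLAzer B/G FRET substrate (2 h, room temperature) reports PPARd-driven beta-lactamase in HEK293H UAS-bla cells. Cells had been treated 17 h at 37 C with compound plus 300 nM final L165041.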

Nc1ccc(C(=O)OCCCOC(=O)c2ccc(N)cc2)cc1
inactive: Potency [1] | Potency [2] | Potency [3] | Potency [4] | outcome [5] | Potency [6] | Potency [7] | outcome [8] | outcome [9] | outcome [10] | outcome [11] | Potency [12] | outcome [13] | outcome [14]

CC(C)CCCCCCOC(=O)CCCCC(=O)OCCCCCCC(C)C
inactive: Potency [15] | Potency [16] | Potency [1] | Potency [17] | Potency [2] | Potency [3] | Potency [4] | outcome [18] | outcome [5] | Potency [6] | Potency [7] | outcome [8] | outcome [9] | outcome [10] | outcome [11] | Potency [12] | outcome [13]

CCCC1C(CC)=CC(CC)=CN1c1ccccc1 (centres undefined)
inactive: Potency [16] | Potency [1] | Potency [19] | Potency [17] | Potency [2] | Potency [3] | Potency [4] | outcome [18] | outcome [8] | outcome [9] | outcome [10] | outcome [11] | Potency [12] | outcome [13] | outcome [14]

CCNC(=O)N1CCN(CCCC(c2ccc(F)cc2)c2ccc(F)cc2)CC1
inactive: Potency [16] | Potency [1] | Potency [2] | Potency [4] | outcome [5] | Potency [7] | outcome [8] | outcome [9] | outcome [10] | outcome [11] | Potency [12] | outcome [13] | outcome [14]

N#C/C(=C1\SCC(c2ccccc2Cl)S1)n1ccnc1 (centres undefined)
inactive: Potency [1] | Potency [2] | Potency [4] | Potency [6] | Potency [7] | outcome [8] | outcome [9] | outcome [10] | outcome [11] | Potency [12] | outcome [13] | outcome [14]

COc1ccc([C@@H]2Sc3ccccc3NC(=O)[C@@H]2O)cc1
inactive: Potency [16] | Potency [19] | Potency [2] | Potency [3] | Potency [4] | outcome [18] | Potency [6] | Potency [7] | outcome [8] | outcome [9] | outcome [10] | outcome [11] | Potency [12] | outcome [13] | outcome [14]

[O]=[Bi]
inactive: activity change, negative = cytotoxicity [15] 2.23% [at 5.95 µM] | activation [16] 2.74% [at 5.95 µM] | viability change, negative = cytotoxic [1] -12.9% [at 6.26 µM] | activity change, negative = inhibition [17] 6.5% [at 5.95 µM] | viability change, negative = cytotoxic [2] 7.08% [at 5.95 µM] | activation [3] 0.937% [at 5.95 µM] | activity change, negative = cytotoxicity [4] 2.95% [at 5.95 µM] | activity change, negative = inhibition [5] 5.58% [at 6.95 µM] | viability change, negative = cytotoxic [7] -2.19% [at 6.95 µM] | activation [8] -0.308% [at 6.95 µM] | activity, negative = cytotoxic [9] 3.69% [at 6.95 µM] | activation [10] -0.917% [at 6.95 µM] | activity change, negative = cytotoxicity [11] 9.83% [at 6.95 µM] | activity, negative = cytotoxicity [12] 7.56% [at 8.39 µM] | viability change, negative = cytotoxic [13] 2.46% [at 6.97 µM]

CC1(C)C2=CCCC(C)(C)[C@]23CC[C@H]1C3
inactive: Potency [16] | Potency [1] | Potency [19] | Potency [3] | Potency [4] | outcome [18] | outcome [5] | Potency [6] | outcome [8] | outcome [9] | outcome [10] | outcome [11] | Potency [12] | outcome [13] | outcome [14]

Cc1ccc(Nc2nccc(N(C)c3ccc4c(C)n(C)nc4c3)n2)cc1S(N)(=O)=O
inactive: Potency [15] | Potency [2] | Potency [4] | outcome [5] | Potency [6] | Potency [7] | outcome [8] | outcome [9] | outcome [10] | outcome [11] | Potency [12] | outcome [13] | outcome [14]

Nc1ccc(S(=O)(=O)O)c(N)c1
inactive: Potency [16] | Potency [1] | Potency [19] | Potency [2] | Potency [4] | outcome [18] | outcome [5] | Potency [6] | outcome [8] | outcome [9] | outcome [10] | outcome [11] | Potency [12] | outcome [13] | outcome [14]
